Compounds with a hit are over-represented: about 4.4% of the library has one in this group of screens.
D1 antagonist: Antagonist of Human D 1 Dopamine Receptor: qHTS | activity change, negative = inhibition, % at 10 µM | D(1A) dopamine receptor (Homo sapiens), P21728 | HEK293 TREx D1 cells, calcium flux, dopamine EC80; stronger effect = lower value | actives 3.2% (n = 360,000); in the data active = activity change below about -30%; also: % is scaled to controls: 0 for no effect and ±100 for the full control effect
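Allosteric or orthosteric antagonism assessed as attenuation of the calcium response to EC80 dopamine, added 180 s after compound, in induced HEK293 Trex D1 cells loaded with no-wash calcium dye.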
D1 ag: Allosteric Agonists of the Human D1 Dopamine Receptor: qHTS | HEK293 T-REx D1 cells, calcium flux, agonist mode | actives 1% (n = 360,000) | D(1A) dopamine receptor (Homo sapiens), P21728 | activation, % at 2 µM; also: 0% is about no effect
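Tetracycline-induced HEK293 TREx D1 cells, force-coupled to calcium signalling, were dye-loaded with a no-wash calcium kit. Compound was pin-added after a 10 s baseline. Fluorescence was read kinetically at 1 cycle/s for 180 s, with calcium rises flagged as agonism.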
TRHR enhancer: qHTS for Small Molecule Agonists and Allosteric Enhancers of Human TRH Receptor: Primary Screen for Enhancers. Thyrotropin-releasing hormone receptor (Homo sapiens), P34981. TRHR cells, fluo-8 calcium fluorescence, EC20 TRH enhancement. enhancement, % at 2 µM. actives 0.66% (n = 360,000). AID 493056, 2011; in the data active = enhancement above about 30%; also: 0% is about no effect
Target sequence (P34981 whole entry, looked up): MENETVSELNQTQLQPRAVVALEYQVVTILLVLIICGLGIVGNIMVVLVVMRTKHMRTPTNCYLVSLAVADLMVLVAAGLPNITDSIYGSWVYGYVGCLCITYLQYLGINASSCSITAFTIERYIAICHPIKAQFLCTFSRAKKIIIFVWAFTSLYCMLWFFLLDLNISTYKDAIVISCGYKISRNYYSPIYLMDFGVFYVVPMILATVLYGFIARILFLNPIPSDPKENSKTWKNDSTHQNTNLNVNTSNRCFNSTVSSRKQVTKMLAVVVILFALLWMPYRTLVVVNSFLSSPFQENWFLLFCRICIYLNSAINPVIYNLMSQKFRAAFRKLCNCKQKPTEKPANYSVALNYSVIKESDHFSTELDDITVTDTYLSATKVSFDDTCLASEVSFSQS
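Enhancer read-out: after compound pinning and an initial kinetic agonist-mode read, an EC20 of TRH (10 nM final) was injected and fluo-8 calcium signal (Ex 480/Em 530) followed at 1 s/cycle for 100 cycles in TRHR-expressing cells.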
D1 potentiator: Potentiators of Human D1 Dopamine Receptor: qHTS | D(1A) dopamine receptor (Homo sapiens), P21728 | actives 0.036% (n = 360,000) | potentiation, % at 10 µM | HEK293 TREx D1 cells, calcium flux, dopamine EC20 potentiation; in the data active = potentiation above about 30%; also: 0% is about no effect
TRHR ag: qHTS for Small Molecule Agonists and Allosteric Enhancers of Human TRH Receptor: Primary Screen for Agonists. TRHR cells, calcium flux fluo-8, FDSS agonist mode. AID 493084, 2011. actives 0.18% (n = 360,000). activation, % at 2 µM; also: 0% is about no effect
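TRHR-expressing cells loaded with fluo-8 calcium dye; 23 nL library compound pin-transferred, kinetic FDSS fluorescence (Ex 480/Em 530) recorded about 180 s for agonist-induced calcium release, before a 10 nM TRH EC20 addition for potentiator mode.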
USP1 inh: Inhibitors of USP1/UAF1: Primary Screen; actives 0.23% (n = 390,000); Potency, µM (doses to about 57.1 µM), for the others: at the top dose activity change, negative = inhibition, actives largely listed as inhibitors; recombinant USP1/UAF1, Ub-Rhodamine cleavage fluorescence; active = well fitted inhibition curve with a large enough effect; also: potency is read from the fitted curve at half-maximal effect; % is scaled to controls: 0 for no effect and ±100 for the full control effect; nearly all actives have a fitted effect of over 60% in size
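1 nM enzyme complex + cpd, 15 min RT; start with Ub-Rho 150nM final; kinetic fluorescence ex 480/em 540, 6 reads q60 s. Buffer 50mM HEPES pH 7.8, 0.5mM EDTA, 0.1 mg/ml BSA, 1mM TCEP, 0.01% Tween-20.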
An asterisk follows results filed as active; ! = a repeat was not active. Rule as the data show it, unless noted: active = activation above about 30%; inactive = the rest.

For Cc1[nH]ncc1-c1nc2ccccc2[nH]1 the results were D1 antagonist -9, D1 ag 1, TRHR enhancer 3, D1 potentiator 4, TRHR ag 1 and USP1 inh -17%.
`Cc1ccc(S(=O)(=O)N(C)C)cc1NC(=O)C1CCN(C(=O)Nc2ccccc2)CC1` gave D1 antagonist -34*, D1 ag 2, TRHR enhancer -5, D1 potentiator -6, TRHR ag 0 and USP1 inh -6%.
Screening O=C(NCCCN1CCCC1=O)c1ccc2c(c1)NC(=O)c1ccccc1S2 returned D1 antagonist -32*, D1 ag 1, TRHR enhancer 0, TRHR ag 0 and USP1 inh -11%.
For CNC(=O)C1CCC(Cn2c(=O)[nH]c3ccsc3c2=O)CC1 (configuration not stated) the results were D1 antagonist -3, D1 ag 7, TRHR enhancer 13, D1 potentiator -2, TRHR ag -1 and USP1 inh -5%.
Screening CCOC(=O)c1ccc(Cl)c(NC(=O)c2ccc(-c3ccccc3)cc2)c1 returned D1 antagonist -15, D1 ag 3, TRHR enhancer 8, D1 potentiator -6, TRHR ag 1 and USP1 inh inconclusive.
For CN1CCN(Cc2c(O)ccc3occ(C(=O)c4ccccc4)c23)CC1 the results were D1 antagonist -77*, D1 ag 15, TRHR enhancer 28, D1 potentiator -11, TRHR ag 0 and USP1 inh -18%.
`CCOC(=O)N1CCN(C(=O)CN(c2cc(C)ccc2OC)S(=O)(=O)c2ccc(C)cc2)CC1` gave D1 antagonist -38*, D1 ag 3, TRHR enhancer 0, D1 potentiator -2, TRHR ag 3 and USP1 inh -20%.
Screening O=C(CN1C(=O)COc2ccc(S(=O)(=O)N3CCOCC3)cc21)N1CCN(c2ccc(Cl)cc2)CC1 returned D1 antagonist 1, D1 ag 2, TRHR enhancer 2, D1 potentiator -1, TRHR ag 0 and USP1 inh -31%.
COc1ccc(NC(=O)CN2C(=O)C(C)(C)c3cc(S(=O)(=O)N4CCCCC4)ccc32)cc1Cl was read as D1 antagonist -2, D1 ag 5, TRHR enhancer -2, D1 potentiator 7, TRHR ag 0 and USP1 inh -11%.
Screening COc1cc(OC)cc(C(=O)N[C@H](C(=O)OCC(=O)c2ccc(F)cc2)C(C)C)c1 returned D1 antagonist -7, D1 ag 9, TRHR enhancer 1, D1 potentiator -6, TRHR ag -1 and USP1 inh -20%.
Screening O=S(=O)(Cc1ccc(Cl)cc1)NCc1ccc2c(c1)OCO2 returned D1 antagonist -36*, D1 ag 5, TRHR enhancer -8, D1 potentiator -2, TRHR ag -3 and USP1 inh -18%.
Screening COC(=O)c1sccc1NC(=O)Nc1cccc(C)c1 returned D1 antagonist -12, D1 ag 1, TRHR enhancer -1, D1 potentiator -3, TRHR ag -1 and USP1 inh -27%.
Screening Cc1onc(-c2ccccc2)c1C(=O)NC(=S)NNC(=O)c1ccc(O)cc1O returned D1 antagonist -18, D1 ag 2, TRHR enhancer -4, D1 potentiator 3, TRHR ag -1 and USP1 inh -10%.
O=C(NCCCN1CCOCC1)c1cccs1 was read as D1 antagonist -35*, D1 ag 8, TRHR enhancer 4, D1 potentiator 6, TRHR ag 0 and USP1 inh -8%.
CCOc1ccccc1NC(=O)C(OC(=O)C1CC1)c1ccccc1 (configuration not stated) was read as D1 antagonist -18, D1 ag 30*, TRHR enhancer 2, D1 potentiator -2, TRHR ag 0 and USP1 inh -14%.
Screening O=C(CN1CCN(c2ccccc2O)CC1)Nc1ccccc1C(=O)NCCc1ccccc1 returned D1 antagonist -41*, D1 ag 0, TRHR enhancer 10, D1 potentiator 5, TRHR ag 0 and USP1 inh -25%.
`COCc1cc(C)nc2sc3c(c12)NC(c1ccc(O)cc1)N(c1ccc(OC)cc1)C3=O` (configuration not stated) gave D1 antagonist -1, D1 ag 2, TRHR enhancer 5, D1 potentiator 10, TRHR ag -1 and USP1 inh -19%.
`Cc1cccc(NC2=NCC(=O)N2CCc2ccccc2)c1` gave D1 antagonist -36*, D1 ag 3, TRHR enhancer -9, D1 potentiator -7, TRHR ag 1 and USP1 inh -16%.
Screening CCOC(=O)C1=C(CSc2nc(C)ccc2C#N)OC(N)=C(C#N)C1c1cccc(OC)c1OC (configuration not stated) returned D1 antagonist -70*, D1 ag 6, TRHR enhancer -5, D1 potentiator -7, TRHR ag 2 and USP1 inh inconclusive.
O=C1CSC(=NC2CCCCC2)N1 was read as D1 antagonist 12, D1 ag 1, TRHR enhancer -2, D1 potentiator -1, TRHR ag 0 and USP1 inh -3%.
For Cc1ccc(C(=O)NCCc2ccncc2)cc1 the results were D1 antagonist -36*, D1 ag -1, TRHR enhancer -5, D1 potentiator -1, TRHR ag 0 and USP1 inh -15%.
For CCN(CC)CCCNc1cc(C)c(C#N)c2nc3ccccc3n12 the results were USP1 inh 4%.
Screening CCCS(=O)(=O)N1CCC(N2CCN(Cc3ccc(F)cc3)C(=O)C2=O)CC1 returned D1 antagonist 4, D1 ag -1, TRHR enhancer 10, D1 potentiator 0, TRHR ag 0 and USP1 inh -4%.
`Cc1nnsc1C(=O)N/N=C/c1ccc2ccccc2c1O` gave D1 antagonist 6, D1 ag 138*, TRHR enhancer 15, D1 potentiator 5, TRHR ag 65* and USP1 inh -26%.
